Assay results taken from PubChem BioAssay (Tox21).
Where “and” joins values, the source holds several entries; their conditions need not be identical. Equal entries are not always repeated. Results filed as inconclusive are left out. Entries that show only a call come without a potency. The source holds several records for some structures; these can differ, active in one and inactive in another. Calls of active or inactive are those of the source. Unless noted, the call rests on the fitted dose curve; in most records, active means well fitted curve in the direction sought with a large enough effect in the repeat runs; inconclusive means weak or mixed curves; inactive means no such curve, though single readings can be large; an effect the other way counts as inactive or inconclusive.

Tests used:
[1] = qHTS assay to identify small molecule agonists of the vitamin D receptor (VDR) signaling pathway - cell viability counter screen (AID 743224); further: nearly all actives have a fitted effect of over 50% in size; further: potency means the concentration at half of the fitted maximal effect
Method in brief: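 Luminescence from CellTiter-Glo, read after 30 min at room temperature, reports viability of VDR-bla cells treated with compounds for 16 h at 37C in the wells used for the beta-lactamase FRET read.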

[2] = qHTS assay to identify small molecule antagonists of the vitamin D receptor (VDR) signaling pathway - cell viability counter screen (AID 743225); further: nearly all actives have a fitted effect of over 50% in size; further: potency means the concentration at half of the fitted maximal effect
Method in brief: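 In this counter screen, VDR-bla HEK 293T cells receive test compound plus 3 nM final calcitriol for 16 h at 37C. Room-temperature steps of 2 h with the beta-lactamase substrate, then 30 min with CellTiter-Glo, precede the luminescence read.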

[3] = qHTS assay to identify small molecule agonists of the NFkB signaling pathway - cell viability counter screen (AID 1159515; calls by dose curve; further: nearly all actives have a fitted effect of over 55% in size)
Method in brief: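 Luminescence from CellTiter-Glo (30 min, room temperature) gives viability, measured in the same wells as the beta-lactamase reporter read. Cells were NFkB-bla ME-180, 2,000 per well, treated 5 hr with compounds.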

[4] = qHTS assay to identify small molecule agonists of the endoplasmic reticulum stress response signaling pathway - cell viability counter screen (AID 1159517; calls by dose curve;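 further: HeLa cells carrying an ER stress response element beta-lactamase reporter; nearly all actives have a fitted effect of over 50% in size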)
Method in brief: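 Luminescence readout: CellTiter-Glo, 30 min RT, same wells as the ESRE-bla reporter read. HeLa ESRE-bla, 1,500 cells/well, o/n 37 C; cpd 5 hr 37 C/5% CO2.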

[5] = qHTS assay to identify small molecule antagonists of the retinoid-related orphan receptor gamma (ROR-gamma) signaling pathway - cell viability counter screen (AID 1159520); further: nearly all actives have a fitted effect of over 50% in size
Method in brief: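 Tet-on ROR gamma CHO cells (1,000/well) were plated 4 hr, given compounds in DMSO for 2 hr at 37 C, then induced with 1 uM final doxycycline for 16 hr. Viability was read as ATP by CellTiter-Glo luminescence after 30 min.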

[6] = target: Nuclear receptor ROR-gamma (Homo sapiens) (UniProt P51449); experiment: qHTS assay to identify small molecule antagonists of the retinoid-related orphan receptor gamma (ROR-gamma) signaling pathway (AID 1159521; further: nearly all actives have a fitted effect of over 50% in size; further: potency means the concentration at half of the fitted maximal effect)
Method in brief: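 Screening format: cell-based luciferase reporter in CHO cells with doxycycline-inducible RORγ. Compound pre-exposure lasts 2 h, doxycycline is 1 uM final, induction runs 16 h at 37 C, and ONE-Glo luminescence is read.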

[7] = qHTS assay to identify small molecule agonists of the AP-1 signaling pathway - cell viability counter screen (AID 1159525; calls by dose curve; further: nearly all actives have a fitted effect of over 55% in size)
Method in brief: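 ME-180 AP-1-bla, 2500 cells/well, Opti-MEM + 0.5% dialyzed FBS; overnight 37 °C; cpd 15-pt titration, 5 h 37 °C; CellTiter-Glo 30 min RT; luminescence read; normalised to TOAB and DMSO controls.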

[8] = qHTS assay to identify small molecule agonists of the AP-1 signaling pathway (AID 1159526; calls by dose curve)
[9] = target: Retinoic acid receptor RXR-alpha (Homo sapiens) (UniProt P19793); experiment: qHTS assay to identify small molecule agonists of the RXR signaling pathway (AID 1159527; calls by dose curve; further: nearly all actives have a fitted effect of over 35% in size; further: potency means the concentration at half of the fitted maximal effect)
Method in brief: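 Fluorescence ratio readout (460 vs 530 nm) from GeneBLAzer RXR-alpha HEK 293T cells after 16 hr compound treatment; cells seeded 5 hr beforehand in low-serum, charcoal-stripped medium.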

[10] = qHTS assay to identify small molecule antagonists of the retinoic acid receptor (RAR) signaling pathway (AID 1159552; further: nearly all actives have a fitted effect of over 50% in size; further: potency means the concentration at half of the fitted maximal effect)
Method in brief: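 Using a RARE-driven luciferase construct in C3RL4 cells, retinol at 1 uM final provided the agonist stimulus while compounds were co-applied. After 6 hours at 37 C, luminescence was recorded to flag inhibitors of retinol signaling.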

[11] = qHTS assay to identify small molecule agonists of the retinoic acid receptor (RAR) signaling pathway (AID 1159553); settings: C3RL4 RARE luciferase reporter, agonist, 6 h; activation: at 73.3 µM (top of the series) unless noted
Method in brief: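 Luminescence from a RARE-driven luciferase reporter in C3RL4 cells served as the read-out, measured after 30 min with detection reagent at room temperature. Compounds in DMSO were applied for 6 hr at 37 C following overnight seeding.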

[12] = qHTS assay to identify small molecule agonists of the RXR signaling pathway - cell viability counter screen (AID 1159529)
Method in brief: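 Viability read-out for the RXR-alpha agonist qHTS: luminescent CellTiter-Glo signal after 30 min at RT. HEK 293T bla reporter cells, 2% charcoal-stripped FBS, 16 hr compound incubation; tetraoctyl ammonium bromide as cytotoxic control.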

[13] = qHTS assay to identify small molecule antagonists of the estrogen related receptor (ERR) signaling pathway - cell viability counter screen (AID 1224818);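 further: viability measured after 17.5 h of compound exposure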
Method in brief: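 Multiplexed counter screen to separate cytotoxic compounds from true ERR modulators. ERR cells received DMSO-dissolved compounds after a 6 h pre-incubation, were exposed 17.5 h at 37 C, then assayed with CellTiter-Fluor fluorescence.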

[14] = qHTS assay to identify small molecule antagonists of the estrogen related receptor signaling pathway with the pleiotropic PPARgamma coactivator (PGC) cell viability counter screen (AID 1224822;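 further: viability read after 17.5 h compound exposure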)
Method in brief: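 Cells: PGC/ERR, 2,000/well, 1536-well format. Pre-incubation 6 h, 37 C/5% CO2. Compound exposure 17.5 h, 37 C. Detection: CellTiter-Fluor, 30 min, fluorescence.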

[15] = qHTS assay to identify small molecule antagonists of the retinoid acid receptor (RAR) signaling pathway - cell viability counter screen (AID 1159551); further: nearly all actives have a fitted effect of over 35% in size
Method in brief: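 Luminescent ATP quantitation (CellTiter-Glo) gave cell viability in C3RL4 cells exposed to test chemicals for 6 h at 37 C alongside 1 uM final retinol.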

[16] = qHTS assay to identify small molecule antagonists of the estrogen related receptor (ERR) signaling pathway (AID 1224819)
Method in brief: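 Seed ERR cells 2,000/well; rest 6 h at 37 C/5% CO2; pin compounds in DMSO; incubate 18 h at 37 C; add One-Glo; wait 30 min at room temperature; measure luminescence.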

[17] = qHTS assay to identify small molecule agonists of the estrogen related receptor (ERR) signaling pathway (AID 1224820)
Method in brief: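 ERR reporter cells (NTP line) plated 2,000/well, incubated 6 h at 37 C/5% CO2, then pinned with compounds in DMSO and held 18 h at 37 C. One-Glo added; luminescence read after 30 min at room temperature.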

[18] = system: estrogen-related receptor alpha (ERRalpha) with PGC-1alpha coactivator, human; experiment: qHTS assay to identify small molecule antagonists of the estrogen related receptor signaling pathway with the pleiotropic PPARgamma coactivator (PGC) (AID 1224821; calls by dose curve)
Method in brief: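 Cells engineered for PGC/ERR signalling (line from NTP) were plated 6 h at 37 C/5% CO2, then exposed to DMSO-dissolved compound for 18 h at 37 C. Luciferase activity was read by One-Glo luminescence after 30 min at room temperature.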

[19] = qHTS assay to identify small molecule agonists of the estrogen related receptor signaling pathway with the pleiotropic PPARgamma coactivator (PGC) (AID 1224823)
Method in brief: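 PGC/ERR reporter cells were seeded, rested 6 h at 37 C/5% CO2, then exposed to compounds in DMSO by pin transfer for 18 h at 37 C. Luciferase activity was read as luminescence after One-Glo reagent and 30 min at room temperature.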

Retinoic acid receptor RXR-alpha (Homo sapiens), sequence (P19793 whole entry, looked up): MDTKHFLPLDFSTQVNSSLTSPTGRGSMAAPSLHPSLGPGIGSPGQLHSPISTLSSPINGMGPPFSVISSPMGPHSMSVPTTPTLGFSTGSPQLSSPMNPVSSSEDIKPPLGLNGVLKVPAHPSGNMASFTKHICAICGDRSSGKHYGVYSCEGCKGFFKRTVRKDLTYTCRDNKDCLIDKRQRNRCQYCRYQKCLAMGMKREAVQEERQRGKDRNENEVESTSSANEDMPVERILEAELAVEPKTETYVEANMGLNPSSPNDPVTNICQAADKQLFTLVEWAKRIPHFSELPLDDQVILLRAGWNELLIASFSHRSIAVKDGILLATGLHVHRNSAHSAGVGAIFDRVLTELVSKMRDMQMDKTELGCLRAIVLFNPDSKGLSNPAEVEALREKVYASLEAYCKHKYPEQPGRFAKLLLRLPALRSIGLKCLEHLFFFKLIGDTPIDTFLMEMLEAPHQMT

| SMILES | Potency [1] | Potency [2] | Potency [3] | Potency [4] | Potency [5] | Potency [6] | Potency [7] | outcome [8] | Potency [9] | Potency [10] | Potency [11] | Potency [12] | outcome [13] | Potency [14] | Potency [15] | Potency [16] | outcome [17] | Potency [18] | outcome [19] |
| --- | --- | --- | --- | --- | --- | --- | --- | --- | --- | --- | --- | --- | --- | --- | --- | --- | --- | --- | --- |
| CCOC(=O)c1ccc(O)cc1 | inactive | inactive | inactive | inactive | inactive | inactive | inactive | inactive | inactive | inactive | inactive |  |  |  |  |  |  |  |  |
| Cc1ccc(C(C)C)cc1 | inactive |  | inactive | inactive | inactive | inactive | inactive | inactive | inactive | inactive | inactive |  |  |  |  |  |  |  |  |
| C=CC(=O)NCOCCCC | inactive |  | inactive | inactive | inactive | inactive | inactive | inactive |  | inactive | inactive |  |  |  |  |  |  |  |  |
| CN1Cc2c(N)cccc2C(c2ccccc2)C1 (stereo unspecified) | inactive |  | inactive | inactive | inactive |  | inactive | inactive | inactive | inactive | inactive | inactive | inactive | inactive |  |  |  |  |  |
| CCN(CC)CCNC(=O)c1ccc(N)cc1 |  |  | inactive | inactive | inactive |  | inactive | inactive | inactive |  |  | inactive | inactive | inactive | inactive |  |  |  |  |
| CCCOC(=O)NCCCN(C)C | inactive |  | inactive | inactive | inactive | inactive | inactive | inactive | 21.9 µM (active) and inactive | inactive | inactive | inactive |  |  |  |  |  |  |  |
| CCOC(=O)CC(=O)OCC | inactive | inactive | inactive | inactive | inactive |  | inactive | inactive | inactive | inactive | inactive |  |  |  | inactive |  |  |  |  |
| N[C@@H](Cc1cc(I)c(Oc2ccc(O)c(I)c2)c(I)c1)C(=O)O | inactive | inactive | inactive | inactive | inactive |  | inactive | inactive | inactive |  |  | inactive |  |  | inactive |  |  |  |  |
| C=CC(C)(C)C | inactive | inactive | inactive | inactive | inactive |  | inactive | inactive | inactive | inactive | inactive | inactive |  |  | inactive |  |  |  |  |
| Cc1cc(CC(=O)O)n(C)c1C(=O)c1ccc(Cl)cc1 | inactive | inactive | inactive | inactive | inactive | inactive | inactive | inactive | inactive | inactive | inactive |  |  |  | inactive |  |  |  |  |
| CC(CN1c2ccccc2Sc2ccccc21)N(C)C (stereo unspecified) | 49.5 µM (active) and 43.6 µM (active) | 21.9 µM (active) | inactive | inactive | inactive | 24.6 µM (active) and 54.5 µM (active) | inactive |  | inactive | 27.6 µM (active) and 48.6 µM (active) and 26.6 µM (active) |  |  | inactive | inactive | inactive | inactive | inactive | inactive | inactive |
| Cc1ccc(C)c(S(=O)(=O)O)c1 | inactive | inactive | inactive | inactive | inactive | inactive | inactive | inactive | inactive | inactive | inactive |  |  |  | inactive |  |  |  |  |
| NC1CCCCC1N (stereo unspecified) | inactive | inactive | inactive | inactive | inactive | inactive | inactive | inactive | inactive | inactive | inactive |  |  |  | inactive |  |  |  |  |
| Cc1cccc(C)c1[N+](=O)[O-] | inactive | inactive | inactive | inactive | inactive | inactive | inactive | inactive | inactive | inactive | inactive | inactive |  |  | inactive |  |  |  |  |
